Results reported in PubChem BioAssay AID1832 (Broad Institute, 2009).
The campaign covered roughly 300,000 compounds. About 1,100 (0.37%) were called active.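 How the source made its calls: active means inhibition past about -25% in most replicates, and total fluorescence under double the plate's negative control median (limit read from the data); inconclusive means replicates evenly split on the limit, or fluorescence at least double controls; inactive means too little inhibition in most replicates.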 The list comes from a sample in which actives are over-represented; it also holds similar structures and randomly drawn compounds.

target: Zinc finger protein mex-5 (Caenorhabditis elegans) (UniProt Q9XUB2); assay: MEX-5 zinc finger RNA-binding disruptors – biochemical, C. elegans, fluorescence polarization, MLPCN library, primary screen (AID 1832); conditions: MEX-5/FITC-TCR2 RNA binding, at 10 µM, active compounds read low;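 further: 0% = DMSO and -100% = 5 µM competing unlabeled TCR2 RNA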
Sequence (Q9XUB2 whole entry, looked up): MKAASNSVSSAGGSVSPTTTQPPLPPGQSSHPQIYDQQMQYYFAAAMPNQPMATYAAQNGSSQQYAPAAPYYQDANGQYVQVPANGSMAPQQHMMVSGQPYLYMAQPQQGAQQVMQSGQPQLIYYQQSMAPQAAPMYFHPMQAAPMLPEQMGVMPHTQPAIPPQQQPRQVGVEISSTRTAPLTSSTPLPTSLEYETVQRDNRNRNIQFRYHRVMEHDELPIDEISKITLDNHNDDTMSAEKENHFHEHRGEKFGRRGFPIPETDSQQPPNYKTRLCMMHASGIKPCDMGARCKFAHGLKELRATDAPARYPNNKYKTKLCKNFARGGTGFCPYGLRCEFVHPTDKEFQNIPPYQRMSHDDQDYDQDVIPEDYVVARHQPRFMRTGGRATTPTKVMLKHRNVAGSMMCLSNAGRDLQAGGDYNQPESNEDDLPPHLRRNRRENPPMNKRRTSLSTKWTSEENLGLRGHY

Activity score (negative = inhibition of binding), active:
Cc1ccc(C)n1C(Cc1ccccc1)C(=O)O (configuration not stated) -27.1%, O=C(N/N=C\c1ccc(-c2ccc(Cl)c(Cl)c2)o1)C(=O)N1CCCC1 -55.2%, Cc1cc(C)nc(NNC2=CC(=O)CC(C)(C)C2)n1 -66.2%, COc1cc([C@H](Cc2ccccc2)NC(C)=O)oc(=O)c1 -29.7%, CCCN1CC=C2C(C#N)=C(N)C(C#N)(C#N)C(c3cc(OC)ccc3OC)C2C1 (configuration not stated) -27.2%, Clc1cc(-c2ccc(/C=N/n3cnnc3)o2)ccc1Br -34%, Cc1cc(C)c(/C=C2\C(=O)Nc3ccccc32)[nH]1 -49.3%, COCCn1c(N)c(NCc2ccccc2)c(=O)[nH]c1=O -67.9%, COc1ccc(C(=O)/C=C/c2ccc(-c3ccccc3)cc2)cc1CSCC(=O)O -31.8%, COc1ccc(-c2nc(CS(=O)CC(=O)NCc3ccccn3)c(C)o2)cc1 (configuration not stated) -66%, CN1C(=O)c2cccc3c(N)ccc(c23)C1=O -51.4%, Cn1ccc(=Nc2ccc(NC(=O)c3ccc(N=c4ccn(C)c5ccc([N+](=O)[O-])cc45)cc3)cc2)cc1 -46.8%, Nc1ccc2nc3c(=O)[nH]c(=S)[nH]c3nc2c1 -47.2%, CCn1c(=N)c(S(=O)(=O)c2ccc(F)cc2)cc2c(=O)n3ccccc3nc21 -29.2%, CCCn1c(O)c(CN2CCCC(C)C2)c(C)c(C#N)c1=O (configuration not stated) -33.7%, O=C(COC(=O)CCc1c[nH]c(=O)[nH]1)Nc1ccccc1Cl -36.5%, Cc1cccn2c(=O)c3cc(C(=O)NCCN4CCOCC4)c(=N)n(Cc4cccnc4)c3nc12 -41.6%, COc1ccc(C(=O)NNC(=O)c2cnccn2)cc1[N+](=O)[O-] -64.4%

Activity score (negative = inhibition of binding), inactive:
CN1C(=O)/C(=C\c2ccc(-c3ccccc3)o2)SC1=S -2.67%, COc1ccc(CCn2c(=N)c(C(=O)NCC3CCCO3)cc3c(=O)n4cccc(C)c4nc32)cc1OC (configuration not stated) 1.85%, NS(=O)(=O)c1ccc(NC(=O)/C=C/c2ccccc2Cl)cc1 -0.539%, CCN1C(=O)c2cccc3c(N)ccc1c23 1.15%, CCn1nc(C)c(NC(=O)/C=C/c2ccc(OC)c(COc3ccc(Br)cc3)c2)c1C -2.54%, COCCCNCC(=O)Nc1sc(C)c(C)c1C(=O)OC 0.906%, COc1ccc(/C=C2/C(=O)N(c3ccccc3)N=C2C)c(OC)c1 1.89%, COc1cccc(NC(=O)CSc2nnc(-c3cccnc3)o2)c1 -0.46%, COC(=O)N/N=C/c1ccc(-c2ccc(Cl)c(Cl)c2)o1 2.42%, CCN(CC(=O)Nc1ccc2c(c1)OCCO2)Cc1cc(=O)oc2cc(C)c(C)cc12 -1.63%, CNC(=O)/C(C#N)=C/c1c(F)cccc1Cl 0.288%, CC(C)NC(=S)Nc1cccc2cnccc12 0.93%, Cc1ccc(/C=C/C(=O)Nc2ccc([N+](=O)[O-])c(NC(=O)/C=C/c3ccc(C)o3)c2)o1 1.59%, CCCCn1c(=O)c(C(C)=O)c(O)c2ccccc21 0.942%, COc1ccc(CNc2nc3c(c(=O)[nH]c(=O)n3C)n2Cc2ccccc2)cc1 -0.659%, CC(OC(=O)c1ccc2noc(-c3ccccc3)c2c1)C(N)=O (configuration not stated) -5.27%, O=C(c1ccc(F)cc1)n1c(=S)nc2ccccn21 0.662%, N#C[C@]1(S(=O)(=O)c2ccccc2)C[C@@H]2ON=C(c3cccc(Br)c3)[C@@H]2C1 1.51%, Cc1c(CN2CCCCC2)c(O)n(CCO)c(=O)c1C#N -12.5%, Cc1nc(CN(C)C(=O)CC2C(=O)NCCN2Cc2ccc(F)cc2)cs1 (configuration not stated) -3.2%, O=C(CCC(=O)NNc1nc2ccccc2c2nc(-c3ccccc3)nn12)NCCCN1CCCC1=O 0.509%, CN(C)/C=C1/Nc2ccccc2C1=O -9.39%, O=C(NCCCN1CCOCC1)C1CCCN(S(=O)(=O)N2CCCCC2)C1 (configuration not stated) 0.135%, Cc1ccc(-n2cc(CN(C)Cc3nccn3C)c(-c3cccc(C)c3)n2)cc1 1.9%, CC1(C)Cc2nc3sc4c(SCC(=O)NC(c5ccccc5)c5ccccc5)ncnc4c3cc2CO1 -0.0678%, CCOC(=O)c1sc2nc(C)[nH]c(=O)c2c1C -1.49%, CN1CCN(/N=C/c2ccc(-c3ccc([N+](=O)[O-])cc3)o2)CC1 2.18%, COc1ccc2c(C)c(CCC(=O)NC3CC3)c(=O)oc2c1C -3.04%, Cc1nonc1C1CCCN1Cc1nc(-c2ccc(F)cc2F)oc1C (configuration not stated) -2.15%, O=C(Nc1ccc(F)cc1)C(=O)c1cn(CC(=O)N2CCOCC2)c2ccccc12 -1.93%, O=C1Nc2ccccc2/C1=C/c1ccnc2ccccc12 -0.239%, CC(C)(C)N(Cc1ccccc1)C(=O)c1ccncc1 0.0862%, COCCN1C=C2C(=O)C(C)(OC(=O)C3CCCC3)C(=O)C=C2C=C1c1ccsc1 (configuration not stated) -2.5%, Cc1cc(NC(=O)CCC(=O)N(Cc2ccccc2)C(C(=O)NC2CCCC2)c2ccc(C)o2)no1 (configuration not stated) -2.13%, NC(=O)Cc1ccc2sc(-c3ccccc3)nc2c1 -1.64%, COc1ccc(/C=C2\SC(=S)N(CCC(=O)Nc3ccccn3)C2=O)cc1OC -2.36%, CCCCN(C(=O)c1ccc(OC(F)(F)F)cc1)c1c(N)n(CCC)c(=O)[nH]c1=O 1.98%, CCOc1ccc(C2=CC(c3ccccc3)n3ncnc3N2)cc1 (configuration not stated) 0.973%, O=C(Nc1cc2c3c(c1)C1CCCC1CN3CC1CCCC21)c1ccc([N+](=O)[O-])cc1 (configuration not stated) 0.805%, O=C(Nc1c2c(nn1-c1cccc(Cl)c1)CS(=O)(=O)C2)c1cccs1 -4.55%, Cc1ccc(-c2nn(-c3ccccc3)cc2/C=C2\SC(=S)N(CCCCCC(=O)O)C2=O)o1 -7.25%, O=C(CNC(=O)Cc1ccccc1)N=Nc1c(O)[nH]c2ccc(Br)cc12 0.589%, Cc1cc(=O)oc2cc(NC(=O)C3CC(=O)N(Cc4ccccc4)C3)ccc12 (configuration not stated) -4.23%, COCCn1c(N)c(N(Cc2ccccc2)C(=O)C2CCCCC2)c(=O)[nH]c1=O 1.74%, COc1cccc(OCC(=O)NNC(=O)c2cnccn2)c1 -22.4%, O=C(NCC1CCCO1)C1CCN(C2CCN(C(=O)C3CCCCC3)CC2)CC1 (configuration not stated) -0.223%, O=C1c2ccccc2C(Nc2ccc3c(c2)OCCO3)N1Cc1ccco1 (configuration not stated) -1.03%, O=C(Nc1ccc(OC(F)(F)F)cc1)c1ccc2c(c1)no[n+]2[O-] -2.46%, COc1ccc(C(=O)c2c(C)c(CCC#N)n3ccccc23)c(OC)c1 -2.13%, NC(=O)c1nsc(C(=O)N(CCCN2CCOCC2)C(C(=O)NC2CCCCC2)c2ccc(Cl)cc2)c1N (configuration not stated) -0.973%, CSc1nc(C)nc(C2CC2)c1C#N 0.165%, Cc1nn(C)cc1N1C(=O)c2cccc3c(N)ccc(c23)C1=O 1.83%, O=c1[nH]c(CN2CCOCC2)nc2scc(-c3ccccc3)c12 1.42%, O=C1Cc2ccccc2Sc2ccc(Cl)cc21 -1.6%, CCOC(=O)C(Cc1ccccc1)NC(=O)CCC(=O)c1ccc(OC)cc1 (configuration not stated) -0.523%, CNC(=O)CN1C(=O)NC(c2ccccc2)(c2ccccc2)C1=O 2.16%, COc1ccc(NC(=O)CN(C)C(=O)c2n[nH]c3ccccc23)cc1 -3.49%, O=C(COC(=O)c1ccc(F)cc1F)Nc1ncccn1 -8.66%, COc1ccc(-c2cc(=O)c3c(O)cc(O[C@@H]4O[C@H](CO[C@@H]5O[C@@H](C)[C@H](O)[C@@H](O)[C@H]5O)[C@@H](O)[C@H](O)[C@H]4O)cc3o2)cc1O 0.902%, Cn1c(Nc2ccccc2)cc(=O)n(C)c1=O -3.14%, Cc1cc(NC(=O)Nc2ccccc2[N+](=O)[O-])no1 0.456%, CN(C)C(CNC(=O)c1cccc(S(=O)(=O)Nc2ccc(Br)cc2)c1)c1ccco1 (configuration not stated) -4.39%, O=C(Nc1ccccc1Cc1ccccc1)c1ccc2c(c1)SC1=NS(=O)(=O)CCN12 1.1%, O=C(N/N=C/c1ccc([N+](=O)[O-])o1)c1cn(-c2ccccc2)nc1-c1ccc(F)cc1 -3.11%, CCOC(=O)c1sc2nc(CSc3ccccc3)[nH]c(=O)c2c1C 3.85%, CCCNC(=O)N1CCC(c2ccc3c(c2)OCO3)CC1 2.15%, CC(C)(C)OC(=O)N1CCC(C(=O)NNC(=O)c2ccc(Cl)cc2Cl)CC1 0.105%, COc1ccc(CCNS(=O)(=O)c2cc3c(cc2C)NC(=O)CO3)cc1OC 0.926%, NS(=O)(=O)c1ccc(N=Nc2c(O)[nH]c3ccc(Br)cc23)cc1 -2.29%, COc1ccc(NC(=O)CCn2ccnc2)c(OC)c1 -0.322%, CN(C)c1ccc(NC(=S)N(CCc2ccccc2)C2CC(=O)N(c3c(Cl)cccc3Cl)C2=O)cc1 (configuration not stated) 0.224%, c1ccc2c(c1)CCc1snnc1-2 2.39%, Cc1cc(C)c(C)c(S(=O)(=O)Nc2cccnc2)c1C 3.19%, CCOC(=O)NC(=O)C(=CNc1cccc(OC)c1)C(=O)NC(=O)OCC -0.689%
